From PubChem BioAssay (Tox21)
Records with an inconclusive call do not appear. A call without a number means that no potency is given here. Unmarked numbers belong to inactive results. Activity calls are given as the source filed them. Calls come from the whole dose curve.
Potency is the fitted concentration of half-maximal effect.

What follows are compounds tested against Beta-2 adrenergic receptor (Homo sapiens) (UniProt P07550) (assay: Adrenergic beta2 receptor (ADRB2) small molecule agonists, cell-based qHTS assay (AID 1963593)). Conditions: CHO-ADRB2 cells, cAMP HTRF, 30 min; series mostly up to 92.4 µM.
Beta-2 adrenergic receptor (Homo sapiens), sequence (P07550 whole entry, looked up): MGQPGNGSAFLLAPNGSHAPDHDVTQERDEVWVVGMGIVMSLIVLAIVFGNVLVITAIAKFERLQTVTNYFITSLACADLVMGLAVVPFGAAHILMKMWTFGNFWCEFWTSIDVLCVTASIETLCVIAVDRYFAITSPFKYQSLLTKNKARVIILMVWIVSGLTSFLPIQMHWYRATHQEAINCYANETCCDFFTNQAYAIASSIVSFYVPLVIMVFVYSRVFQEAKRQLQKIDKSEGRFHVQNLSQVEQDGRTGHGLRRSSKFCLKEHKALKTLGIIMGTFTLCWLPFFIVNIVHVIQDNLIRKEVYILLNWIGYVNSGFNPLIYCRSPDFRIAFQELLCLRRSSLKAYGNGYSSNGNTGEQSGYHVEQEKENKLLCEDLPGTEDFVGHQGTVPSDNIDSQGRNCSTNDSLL
From the text: National Center for Advancing Translational Sciences [NCATS]
Division of Preclinical Innovation [DPI]
U.S. Environmental Protection Agency [EPA]
National Institutes of Environmental Health Sciences [NIEHS]
National Toxicology Program [NTP]
U.S. Food and Drug Administration [FDA]
Beta adrenergic receptors (Beta-ARs) belong to the G-protein coupled receptor (GPCR) superfamily, includes three subtypes - beta1, beta2, and beta3. Beta1-AR is the predominant receptor subtype expressed in the heart, and beta2-AR is expressed in the kidney, lung, blood vessel and in the heart, and beta3 is found in the adipocytes. Beta1 and 2 ARs couple to Gs protein and elevate cyclic adenosine mono phosphate (cAMP), which activates protein kinase A and leads to the downstream signaling responsible for the physiological actions. Beta-AR agonists or antagonists are the most prescribed therapeutic agents for heart failure and asthma, and these were one of the first target receptors for the rational drug design. Tox21 10K compound library was screened using the cAMP-Gs dynamic assay (Cisbio Bioassays, Shelton, CT) to identify agonists/antagonists of the Gs-coupled human adrenergic, beta2 receptor (ADRB2) in the CHO-ADRB2 cell line (Codex BioSolutions, Inc. Gaithersburg, MD), which stably over-expresses ADRB2. The principle of cAMP-Gs dynamic assay is based on HTRF technology, which facilitates the fluorescence resonance energy transfer (FRET) between donor Europium cryptate and acceptor d2-labeled cAMP. The cAMP generated within cells competes with the red acceptor, d2-labled cAMP, for binding to the monoclonal anti-cAMP-cryptate (Europium donor). An increase in intracellular cAMP leads to the disruption of FRET signal, and the signal is inversely proportional to the cAMP concentration. Isoproterenol HCl (Sigma-Aldrich, St. Louis, MO) was used as a positive control in the screening.
Tox21 Assay Protocol Summary:
CHO-ADRB2 cells were dispensed at 1,000/well in 4uL assay medium into white/solid 1536-well plates (Greiner Bio-One North America Inc., Monroe, NC) using a Multidrop Combi dispenser (ThermoFisher Scientific, Waltham, MA). The assay plates were incubated at 37C and 5% CO2 for an overnight (18-20hr). Then positive control and test compounds dissolved in DMSO were transferred to the assay plates at 23nL using a Pintool station (Wako, San Diego, CA). Following the compound and positive control transfer, 1uL stimulation mix containing 100uM IBMX and 25uM Ro-20-1724 was added to each well of the assay plates using BioRAPTR Flying Reagent Dispenser (FRD, Beckman Coulter, Brea, CA). The assay plates were incubated at room temperature for 0.5hr. Then 2.5ul each d2-labled cAMP and anti-cAMP-cryptate solutions were added separately to each well of the assay plates using an FRD and the assay plates were incubated at room temperature for 1hr.
In the case of ClC(Cl)=C(Cl)Cl, the Potency is reported as “inactive”.
With CC(C)c1c(CN(C)C(C)Cc2ccccc2)n(C)n(-c2ccccc2)c1=O (stereo not given) the Potency was “inactive”.
With NNC(N)=O the Potency was “inactive”.
In the case of CC(=O)c1cc(C(C)(C)C)cc2c1CCC2(C)C, the Potency is reported as “inactive”.
For Cc1cc(C(F)(C(F)(F)F)C(F)(F)F)ccc1NC(=O)c1cccc(I)c1C(=O)NC(C)(C)CS(C)(=O)=O, the Potency was “inactive”.
In the case of Cc1cc(=O)[nH]o1, the Potency is reported as “inactive”.
For O=[N+]([O-])c1ccc(Oc2ccc(C(F)(F)F)cc2[N+](=O)[O-])cc1, the Potency was “inactive”.
With COC(=O)/C=C(\C)OP(=O)(OC)OC the Potency was 17.2 µM (active).
O=C(O)CCCCCCNC1c2ccccc2CCc2ccccc21 was tested, and the Potency was “inactive”.
In the case of COc1cc(C=O)cc2c1[C@H](COC(N)=O)[C@]1(OC(C)=O)ON2C[C@H]2[C@@H]1N2C(C)=O, the Potency is reported as “inactive”.
COc1ccc(CN2CCNCC2)c(OC)c1OC was tested, and the Potency was “inactive”.
With COC(=O)c1cc(Oc2ccc(Cl)cc2Cl)ccc1[N+](=O)[O-] the Potency was “inactive”.
For CC(C)(COCC1CO1)COCC1CO1 (stereo not given), the Potency was “inactive”.
With CCCCC(=O)Cl the Potency was “inactive”.
For CNC(=O)Oc1cccc(C(C)C)c1, the Potency was “inactive”.
With COc1ccc2c(c1OC)C(=O)O[C@H]2[C@@H]1c2cc3c(cc2CCN1C)OCO3 the Potency was “inactive”.
With CN[C@@H](C)[C@H](O)c1ccccc1 the Potency was “inactive”.
CCCSP(=S)(OCC)Oc1ccc(Cl)cc1Cl (stereo not given) was tested, and the Potency was “inactive”.
CCC(C)(C)O was tested, and the Potency was “inactive”.
With NC(=O)C(Cl)(Cl)Cl the Potency was “inactive”.
With CCCCCCCCCCCCCCC(Br)C(=O)O (stereo not given) the Potency was “inactive”.
In the case of CCN(C(C)=O)c1cccc(-c2ccnc3c(C#N)cnn23)c1, the Potency is reported as “inactive”.
In the case of CNC(=O)O/N=C(\C)SC, the Potency is reported as “inactive”.
For O=C=Nc1ccc(Cl)cc1, the Potency was “inactive”.
In the case of CC1N=C(N)OC1c1ccccc1 (stereo not given), the Potency is reported as “inactive”.
With CCCCS(=O)(=O)Cl the Potency was “inactive”.
With NCC1(CC(=O)O)CCCCC1 the Potency was “inactive”.
N#Cc1cc(I)c(O)c(I)c1 was tested, and the Potency was “inactive”.
CN(C)c1ccc(N=Nc2ccccc2)cc1 was tested, and the Potency was “inactive”.
SCc1ccco1 was tested, and the Potency was “inactive”.
With C=CCC1(C(C)CC)C(=O)NC(=O)NC1=O (stereo not given) the Potency was “inactive”.
For Clc1c(Cl)c(Cl)c(Cl)c(Cl)c1Cl, the activation was 15.9% [at 8.39 µM].
CCCOc1nn(C(=O)NS(=O)(=O)c2ccccc2C(=O)OC)c(=O)n1C was tested, and the Potency was “inactive”.
For C=CCC1([C@H](C)CCC)C(=O)NC(=O)NC1=O, the Potency was “inactive”.
With OC(Cn1cncn1)(c1ccc(F)cc1)c1ccccc1F (stereo not given) the Potency was “inactive”.
With CN(C)C(=O)Oc1cc(OC(=O)N(C)C)cc(C(O)CNC(C)(C)C)c1 (stereo not given) the Potency was “inactive”.
With CN1CC[C@]23c4c5ccc(O)c4O[C@H]2[C@@H](O)C=C[C@H]3[C@H]1C5 the Potency was “inactive”.
In the case of CC/C(=N\OC/C=C/Cl)C1=C(O)CC(C2CCOCC2)CC1=O (stereo not given), the Potency is reported as “inactive”.
In the case of O=C(N[C@H](c1ccccc1)[C@@H]1CN2CCC1CC2)c1c(Cl)ccc(C(F)(F)F)c1Cl, the Potency is reported as “inactive”.
Clc1ccc(Oc2ccccc2)cc1 was tested, and the Potency was “inactive”.
